# Screening results (PubChem BioAssay)
# PREPL inh: PREPL enzyme inhibitors, primary screen, biochemical, fluorescence polarization; Prolyl endopeptidase-like (Homo sapiens), Q4J6C6; recombinant PREPL, fluorescence polarization activity-based probe; inhibition, % at 5.96 µM; 320,000 tested, 0.68% active; AID 2751, 2010; in the data active = inhibition above about 43%;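 note: 0% = enzyme with DMSO and 100% = wells lacking enzyme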
# TMEM16A inh: TMEM16A chloride channel inhibitors, primary screen, cell-based, HTS; HEK293 TMEM16A/YFP iodide influx fluorescence, ionomycin; normalized B-score (activity score, 25-100; higher = stronger inhibition) at 10 µM; 310,000 tested, 1.2% active; Anoctamin-1 (Mus musculus), Q8BHY3; AID 588511, 2011;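 active = ratio plate-corrected score three or more library SD toward inhibition, starting fluorescence score within five deviations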;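 note: score derived from kinetic fluorescence span divided by baseline fluorescence per well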
# FID counter: compounds displacing fluorescent DNA intercalator, primary screen, artefact control for HCV NS3 helicase inhibitor project, biochemical, FID fluorescence; AID 1845, 2009; DNA fluorescent intercalator displacement; 290,000 tested, 0.17% active; inhibition, % at 7.9 µM; in the data active = inhibition above about 37%;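 note: 0% = vehicle and 100% = reference compound; higher means more ethidium bromide displaced from hairpin DNA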
# PP5 primary: PP5 phosphatase inhibitors, primary screen, biochemical, fluorescence; Serine/threonine-protein phosphatase 5 (Homo sapiens), P53041; purified PP5c, OMFP substrate fluorescence; inhibition, % at 6.7 µM; 320,000 tested, 0.18% active;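 active = inhibition above the campaign's mean inhibition across all tested compounds plus 3 SD, cut at about 9.5% in these data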;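 note: 0% = DMSO only and 100% = 100 µM cantharidin control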
# ANO1 activ: TMEM16A chloride channel activators or potentiators, primary screen, cell-based, HTS; B-score at 10 µM; 340,000 tested, 0.3% active; HEK293 TMEM16A/YFP-H148Q/I152L, iodide quench fluorescence; hits give low values; Anoctamin-1 (Mus musculus), Q8BHY3;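 active = fluorescence-ratio B-score plate-corrected deviation score at least 3 library SD below zero, with starting fluorescence score within 5 deviations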;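 note: channel opened by trigger with iodide after compound preincubation; score built on the fluorescence ratio of max minus min over baseline; more negative score means more quench and so TMEM16A activation or potentiation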
# PP1 counter: PP1-alpha phosphatase inhibitors, primary screen, counter-screen for PP5 inhibitor project, biochemical, fluorescence, OMFP substrate, single point. purified PP1alpha. inhibition, % at 6.7 µM. 320,000 tested, 0.9% active. AID 2235, 2010;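 active = inhibition above the mean inhibition of all tested compounds plus 3 SD, computed separately for each screening campaign, cut at about 15% in these data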
# Target sequence (P62136 whole entry, looked up): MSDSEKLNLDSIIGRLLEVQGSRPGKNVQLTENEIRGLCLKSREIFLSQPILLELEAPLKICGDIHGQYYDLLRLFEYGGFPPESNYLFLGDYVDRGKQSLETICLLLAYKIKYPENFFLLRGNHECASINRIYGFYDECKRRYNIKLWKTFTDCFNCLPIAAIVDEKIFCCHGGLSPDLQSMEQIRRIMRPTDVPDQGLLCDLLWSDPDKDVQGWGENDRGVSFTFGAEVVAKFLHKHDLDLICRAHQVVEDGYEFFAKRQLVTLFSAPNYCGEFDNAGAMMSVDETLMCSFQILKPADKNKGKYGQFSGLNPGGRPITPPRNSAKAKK
# TMEM16A reconf: TMEM16A chloride channel inhibitors, confirmation, cell-based, re-confirmation | shares compounds with TMEM16A inh | HEK293 TMEM16A/YFP-H148Q, iodide quench fluorescence; ionomycin added to raise cell calcium | inhibition, % at 10 µM | 2,300 tested, 39% active;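 active = mean duplicate percent inhibition, scaled so buffer wells are 0 and the reference blocker 100, over three buffer SD above buffer mean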
# TMEM16A Ca cntr: calcium mobilization in TMEM16A/YFP HEK293 cells, confirmation, counter-screen for TMEM16A inhibitor project; shares compounds with TMEM16A inh; AID 652231, 2013; Fluo4 calcium mobilization; 2,300 tested, 2% active; calcium response (% of ionomycin), % at 10 µM;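 active = duplicate-averaged calcium signal over 20% of the ionomycin maximum, relative to buffer baseline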;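 note: each well's signal is peak minus trough fluorescence divided by its pre-addition baseline; 0% = buffer wells and 100% = ionomycin wells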
# YFP-HEK293 quench: iodide YFP quench changes in parental YFP-HEK293, counter-screen for TMEM16A inhibitor project, cell-based | shares compounds with TMEM16A inh | ionomycin | AID 652233, 2013 | 2,300 tested, under 10 active | YFP ratio F(max-min)/F0 at 10 µM;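 active = yellow fluorescent protein signal ratio exceeding the buffer control mean by over 5 SD of those controls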;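 note: ratio is mean of duplicate wells from kinetic YFP trace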
# ClC-1 inh: ClC-1 chloride channel inhibition, selectivity assay for TMEM16A inhibitor project, cell-based, voltage-dependent ClC-1. ratio percent, % at 10 µM. 2,300 tested, under 10 active. AID 652236, 2013. shares compounds with TMEM16A inh. CHO ClC-1-YFP, iodide influx fluorescence quench; iodide control reads 0, buffer control 100;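 active = duplicate-mean ratio percent above the mean of iodide-only control wells, which defines zero, plus 5 of their SD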;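 note: higher percent means stronger block of ClC-1 iodide influx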
# The depositor's hits bear a star; i = inactive; / = no result given. Only some compounds are listed: those with a hit (about 2.7% of all), similar ones and a draw of the others.
SMILES,PREPL inh,TMEM16A inh,FID counter,PP5 primary,ANO1 activ,PP1 counter,TMEM16A reconf,TMEM16A Ca cntr,YFP-HEK293 quench,ClC-1 inh
O=C(CSc1nc2ccc([N+](=O)[O-])cc2[nH]1)NC1CCCCC1,7,25*,2,0,i,-2,i,i,-0.98,-8
CCc1ccc(N/C(SC)=C(/C#N)C(N)=O)cc1,4,i,-6,1,i,-1,/,/,/,/
CCOC(=O)C1CCCN(C(=O)Nc2c(-c3ccccc3)noc2C)C1 (stereo not drawn),-3,i,-4,-1,i,0,/,/,/,/
Cc1ccc(C(=O)Oc2ccc(N3C(=O)CCC3=O)c(C)c2)cc1,39,i,-10,-1,i,-3,/,/,/,/
CSc1ccc(C2NC(=O)c3c(sc4c3CCN(C)C4)N2)cc1 (stereo not drawn),4,i,-1,2,i,3,i,i,-0.53,-6
O=C(O)CCCn1cc(NC(=O)COc2ccc([N+](=O)[O-])cc2)cn1,4,i,-2,0,i,-7,/,/,/,/
CC1(c2ccccc2)NC(=O)N(CC(=O)Nc2nc(-c3ccccn3)cs2)C1=O (stereo not drawn),20,i,/,4,i,12,/,/,/,/
CCOC(=O)c1cc(C)n(Cc2cccc(OC)c2OC)c1C,4,25*,-30,7,i,-6,29%*,i,-0.9,-14
O=[N+]([O-])c1cc(C(F)(F)F)ccc1NCCc1c[nH]c2ccc(O)cc12,33,25*,18,6,i,4,i,i,-1,-11
CCOc1ccc(S(=O)(=O)N2CCCCC2)c2ccccc12,1,25*,-20,3,i,4,i,i,-0.98,-14
Cc1c(CNC(=O)c2c([N+](=O)[O-])cnn2C)cnn1C,4,i,0,0,i,-2,/,/,/,/
Cc1ccnc(NS(=O)(=O)c2ccc(NS(=O)(=O)c3ccc([N+](=O)[O-])cc3)cc2)n1,23,i,2,-1,i,-8,/,/,/,/
CC(C)(C)OC(=O)NCCCCCc1nnc(SCc2ccccc2)o1,0,i,-52,3,i,-3,/,/,/,/
CC1=C([N+](=O)[O-])C(c2ccccc2)C2=C(N1)c1ccccc1C2=O (stereo not drawn),16,25*,12,2,i,1,38%*,i,-1,3
CCNS(=O)(=O)c1ccc(NC(=O)Nc2cc(C)ccc2OC)cc1,11,25*,-12,4,i,1,i,i,-1.1,-6
COC(=O)COc1ccc(S(=O)(=O)Nc2ccc3c(c2)OCCO3)cc1Cl,16,25*,3,0,i,-4,46%*,i,-0.81,-16
NC(=O)C1CCN(C(=O)C(=O)c2cn(CC(=O)N3CCCCCC3)c3ccccc23)CC1,7,i,-23,3,i,-5,/,/,/,/
CC1CCN(C(=O)CSCC(=O)Nc2nc(-c3cccs3)cs2)CC1,11,100*,-25,1,i,-4,i,i,-1,-16
